Laboratory results: PubChem BioAssay (NCI)
This is part of a sample that, as a whole, favours compounds with a hit. Of some 83,000 tested, about 20% had one in any assay.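 Results are percent growth after 48 hours of single-concentration exposure. 100 means growth as in untreated cells, lower positive values show inhibition; negative values down to -100 show cell death.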 Activity calls are given as the source filed them. The calls were made as follows: active = growth percent below 10; inactive = the rest.

These molecules were tested on MDA-MB-468 breast (assay: NCI-60 one-dose screen, 48 h (100 = growth as untreated, 0 = no growth, -100 = all killed)). Settings: 10 µM unless noted.

SMILES	growth
O=C(N/N=C/c1ccc2c(c1)OCO2)c1cnn2c1NC(c1ccccc1)C2 (stereo not given)	22.4% (inactive)
C[C@@H]1C=C2C(=O)O[C@@H]3CC[C@H](C1)[C@]23O	11.4% (inactive)
CCN(C)S(=O)(=O)Nc1cccc(Nc2ncnc3cc(NC(=O)CCl)ccc23)c1Cl	9.82% (active)
CC12CCC(C(=O)CC1=O)C2(C)C (stereo not given)	99.3% (inactive)
COc1ccc2c(c1)Oc1nc(N)c(C#N)c(N)c1C2Sc1ccc(SC)cc1 (stereo not given)	-40.8% (active)
COc1ccc(C2[C@@H](c3ccccc3)C(=O)N2c2cc(OC)c(OC)c(OC)c2)cc1F (stereo not given in full)	-4.41% (active)
O=C(NCc1ccccc1O)c1cccc2ccccc12	84.9% (inactive)
CC1CC(C)S(=O)(=O)C1 (stereo not given)	112% (inactive)
OC(COc1ccccc1Cl)CN1CCN(c2ccc(Cl)cc2)CC1 (stereo not given)	95.7% (inactive)
CCc1ccc(NC(=O)N[C@@H](Cc2cc(F)cc(F)c2)C(=O)N[C@@H]2C(=O)N3C[C@H](O)C[C@H]3C(=O)N3CCOC[C@H]3C(=O)N[C@@H](C)C(=O)N3C[C@H](C)C[C@H]3C(=O)O[C@H]2C)cc1	14.8% (inactive)
COc1ccc(Nc2nc(NCc3ccccc3)c3ccccc3n2)cc1	40.2% (inactive)
CN(C)c1ccc(C#Cc2c(F)cccc2Cl)cc1	8.33% (active)
Nc1c(C(=O)Nc2ccnc3ccccc23)sc2nc3c(cc12)CN(Cc1ccccc1)CC3	44% (inactive)
COc1nccnn1	82.9% (inactive)
Oc1c(Br)cc(Cl)cc1C(c1cc(Cl)cc(Br)c1O)C(Cl)(Cl)Cl	-4.05% (active)
CN(C)C/C=C/C(=O)Nc1cc2c(Nc3ccc(F)c(Cl)c3)ncnc2cc1O[C@H]1CCOC1	-40.5% (active)
Cc1ccccc1N1CCN(C2=C(Cl)C(=O)c3ncccc3C2=O)CC1	-68.8% (active)
O=Cc1ccc(-c2cn3ccnc3c(-c3ccc4ncn(Cc5ccccc5)c4c3)n2)cc1	105% (inactive)
N[C@@H](Cc1cn(-c2ccnc3ccccc23)nn1)C(=O)O	108% (inactive)
COc1cccc(Nc2ccnc3[nH]c4ccc([N+](=O)[O-])cc4c23)c1	23.1% (inactive)

SMILES	growth
COc1ccc(-c2n[nH]nc2-c2csc3ccccc23)cc1OC	21.1% (inactive)
Cc1c2ncccc2nc2[nH]c3ccc(OCCN(C)C)cc3c12	-34.7% (active)
C=C(C)[C@@H]1CC[C@]2(COP(=O)(OCC)OCC)CC[C@]3(C)[C@H](CC[C@@H]4[C@@]5(C)CCCNC(C)(C)[C@@H]5CC[C@]43C)[C@@H]12	24.6% (inactive)
COc1ccc(S(=O)(=O)N(Cc2ccc3c(n2)C=CC(C)(C)O3)C2CCC2)cc1OC	-8.27% (active)
Cc1nc2sc(C(=O)Nc3ccccc3)c(N)c2cc1C(=O)c1ccccc1	9.68% (active)
CCOC(=O)c1sc(NCC(=O)Nc2cccc([N+](=O)[O-])c2)c(C(=O)OCC)c1C	-47.4% (active)
C[C@@H]1C[C@H]2C(=O)O[C@@H](C)C(NC(=O)[C@H](Cc3cc(F)cc(F)c3)NC(=O)Nc3ccc(Cl)cc3F)C(=O)N3CCC[C@H]3C(=O)N3CCCC[C@H]3C(=O)N[C@@H](CO)C(=O)N2C1 (stereo not given in full)	-10.4% (active)
O=C(N/N=C\c1cc(Br)ccc1O)c1ccncc1	24% (inactive)
Cc1ccc2c(c1)sc(-c1ccc(N(C)C)cc1)[n+]2C	-11.3% (active)
Cc1cccc(NC2=C(C#N)C(=O)NC3(CCCC3)S2)c1	101% (inactive)
CCCCCCNC(=O)Oc1ccc(/C(=C(/C)Cc2ccc(OC)cc2)c2ccc(OCCCN(C)C)cc2)cc1	-17.3% (active)
COc1ccc(/C=C(/C(=O)N2CCCC2)c2cc(OC)c(OC)c(OC)c2)cc1	11.6% (inactive)
C1=C(N2CCCC2)CCC1	96.2% (inactive)
CCSc1ccc(C2C(Br)C(=O)N2c2cc(OC)c(OC)c(OC)c2)cc1 (stereo not given)	27.7% (inactive)
COc1cc(CN(c2ccc(C)cc2)C2OC(=O)c3ccccc32)cc(OC)c1OC (stereo not given)	25% (inactive)
Cc1cc(C#Cc2ccccc2)ccc1-n1c(/C=C/c2ccc(F)cc2)nc2ccccc2c1=O	49.3% (inactive)
CCCCCCCCOc1ccc(/C=N/Nc2cc(C)nc3ccc(Br)cc23)cc1	90% (inactive)
Cc1nc2ccc(-n3c(-c4ccc(Cl)cc4)nc4ccccc4c3=O)cc2n1Cc1ccccc1	77.6% (inactive)
COc1cc2nc(Cl)nc(Nc3cccc(C4=Nc5c(N)nc(N)nc5NC(c5ccc(Br)cc5)C4)c3)c2cc1OC (stereo not given)	90.3% (inactive)
CC(C)(C)OC(=O)N1CCC(O)[C@@H](O[Si](c2ccccc2)(c2ccccc2)C(C)(C)C)[C@H]1/C=C/c1ccccc1 (stereo not given in full)	15.2% (inactive)
